Source: the OligoGym collection

Target: DMKN
Experiment: pooled miR-30 sensor sort-seq; sequence = guide strand
Conditions: shRNA
Also: reference of the scale not given here.

Row | Sequence | sensor-assay potency score (higher = more potent)
1 | TTTGCAGGGGTCTTGACTGAGT | -1.13
2 | TTGTTGTTGTCACCATTGCTGC | -0.932
3 | TGCCTGTCTGCCAATCTCGTGC | -0.915
4 | TCGAATGACATCTTCTGCCTGT | 0.442
5 | TGTAATTGTAGTTCTGATCGGC | 0.784
6 | TTGTTGTCACCATTGCTGCCAC | -0.584
7 | TAGTTCTGATCGGCTCTGCCTG | -0.576
8 | TTGTAGTTCTGATCGGCTCTGC | 0.13

Target: DMRT3
Experiment: as above
Conditions: shRNA

Row | Sequence | sensor-assay potency score (higher = more potent)
9 | TACATTAACCTGACAAAGCTTA | 0.0811
10 | TTTTTTAACACTTCAAGCGGCG | -0.226
11 | TTGCAACAGAACCACTTCCTTT | -0.544
12 | TACATTGACATTACACATGTTT | -0.269
13 | TACTCTTTGCCACATCTGGGGA | -0.96
14 | TTTGTCACTGAAGACCTCTGTA | 0.155
15 | TTACTCTTTGCCACATCTGGGG | -0.22
16 | TTGACACAAATGGACACCCATC | -1.32
17 | TTTGACACAAATGGACACCCAT | 0.206
18 | TAGACTCTCAGGTTCTGCGGAA | -0.423
19 | TTGTCTCTGAAAACTGTCCAAG | -0.806

Target: DMRTC2
Experiment: as above
Conditions: shRNA

Row | Sequence | sensor-assay potency score (higher = more potent)
20 | TATCAGAGTTGAGTGTGTGCGG | -0.137
21 | TTGTGACACTCGCAAGCCTGGA | -1.29
22 | TCTGAGGGACCAGATGTCCGGG | -1.06
23 | ATTTGTGACACTCGCAAGCCTG | -0.869
24 | TCAGTACTGGGTGAGATCCTGG | -0.163
25 | ATATGCAGAGCAACAGAGGGGG | -0.319
26 | TCAGAGTTGAGTGTGTGCGGGG | -0.0492
27 | TTTGTGACACTCGCAAGCCTGG | -0.968
28 | ACACATTTGTGACACTCGCAAG | -1.72
29 | TATGCAGAGCAACAGAGGGGGC | -1.35
30 | TTCTGAAGTGGTTGGGAGCTTT | -0.576
31 | TAGCTGAAGAGGGTCTGGGGTG | -1.25

Target: DMXL1
Experiment: as above
Conditions: shRNA

Row | Sequence | sensor-assay potency score (higher = more potent)
32 | TTCTACATTATACCAAACCTTC | -0.955
33 | TTATTTGAAAATTAGGATGGGA | 0.431
34 | TTTTTCTGAACTTCCATCTGGA | 0.702
35 | TTTCTGAACTTCCATCTGGAGA | -0.95
36 | AAATAGTACATAATTGTCCCAT | 0.365
37 | TTGAACTCGTTCTTTACTGGAA | -0.246
38 | TTTTCTATAATTCTGAATCAGA | -0.788
39 | TAACATTTCCATAAGACGCTGC | 0.508
40 | TTCTATATCATCATCTACCCAA | -0.207
